# Screening results: PubChem, National Center for Advancing Translational Sciences (NCATS)
# Rows were chosen to be rich in hits. Some 3.3% of all compounds tested hit in one or more screens of this group.
# RE007 growth inh: qHTS Assay for Inhibitors of the HIV-1 protein Vpr. S. pombe RE007 Vpr strain, BacTiter-Glo ATP luminescence, 24 h. Potency, µM (titrated, usually from 92.2 µM), inactives show at the top dose activity change, negative = less growth, hits mostly inhibitors. actives 0.21% (n = 360,000). AID 651644, 2012; active = well fitted falling curve with a large enough effect; inconclusive = small, poorly fitted or top-dose-only effect; inactive = no such curve, though single readings can be large or run the other way; note: potency is the fitted concentration of half-maximal effect; % is set by controls: 0 for no effect and ±100 for the full control effect; nearly all actives have a fitted effect of over 50% in size
#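 Fission yeast RE007 carrying one integrated HIV-1 vpr copy, seeded at OD 0.01 in PMG+AL medium with 23 nL pinned compound. Grown 24 h at 30 degrees; viability read by BacTiter-Glo luminescence after 5 min.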
# Tb PYK inh: qHTS of Trypanosoma Brucei Inhibitors; pyruvate kinase (Trypanosoma brucei), Q57TT1; Potency, µM (doses to about 76.8 µM), inactives show top-dose activity, negative = inhibition, most hits filed as inhibitors; AID 624173, 2012; actives 0.12% (n = 410,000); TbPYK enzyme, Kinase-Glo Plus ATP luminescence, 45 min; note: potency is the fitted concentration of half-maximal effect; % is set by controls: 0 for no effect and ±100 for the full control effect; nearly all actives have a fitted effect of over 50% in size
#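 ADP (130 uM final) triggers the TbPYK reaction after compound addition; incubation is 45 min at room temperature. Kinase-Glo Plus is then added and luminescence imaged. Normalized data are fitted to concentration-effect curves.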
# SARS PLpro yeast-1: qHTS of Yeast-based Assay for SARS-CoV PLP | S. cerevisiae expressing SARS-CoV PLpro, growth rescue | Potency, µM (series often up to 32.9 µM), for inactives: at the highest dose activity, positive = growth rescue, actives largely listed as activators | actives 0.19% (n = 330,000) | AID 485353, 2010; calls by dose curve; note: potency is the fitted concentration of half-maximal effect; 0% is about no effect; nearly all actives have a fitted effect of over 55% in size
# Sm TGR block: qHTS Assay for the Inhibitors of Schistosoma Mansoni Peroxiredoxins | Schistosoma mansoni thioredoxin glutathione reductase (TGR), Q962Y6 | purified TGR, DTNB reduction, TNB absorbance 405 nm | Potency, µM (highest dose often 114 µM), without a hit: top-dose activity change, negative = inhibition, hits mostly inhibitors | actives 3% (n = 360,000) | AID 485364, 2010; note: potency is the fitted concentration of half-maximal effect; % is set by controls: 0 for no effect and ±100 for the full control effect; nearly all actives have a fitted effect of over 60% in size
#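 TGR 20 nM + NADPH 100 uM (dispensed conc.), cpd preinc 15 min RT; start with NADPH (500 uM addition) then DTNB (15 mM addition). Kinetic TNB absorbance, 405 nm filter. Four-parameter Hill fit across titration.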
# LmPK inhibitor: qHTS Assay for Inhibitors of Leishmania Mexicana Pyruvate Kinase (LmPK); purified LmPK, Kinase-Glo ATP luminescence, 1 h; Potency, µM (highest dose often 57.5 µM), for the others: at the highest dose activity change, negative = inhibition, most hits filed as inhibitors; actives 0.37% (n = 290,000); AID 1721, 2009; note: potency is the fitted concentration of half-maximal effect; % is set by controls: 0 for no effect and ±100 for the full control effect
# Target sequence (Q27686 whole entry, looked up): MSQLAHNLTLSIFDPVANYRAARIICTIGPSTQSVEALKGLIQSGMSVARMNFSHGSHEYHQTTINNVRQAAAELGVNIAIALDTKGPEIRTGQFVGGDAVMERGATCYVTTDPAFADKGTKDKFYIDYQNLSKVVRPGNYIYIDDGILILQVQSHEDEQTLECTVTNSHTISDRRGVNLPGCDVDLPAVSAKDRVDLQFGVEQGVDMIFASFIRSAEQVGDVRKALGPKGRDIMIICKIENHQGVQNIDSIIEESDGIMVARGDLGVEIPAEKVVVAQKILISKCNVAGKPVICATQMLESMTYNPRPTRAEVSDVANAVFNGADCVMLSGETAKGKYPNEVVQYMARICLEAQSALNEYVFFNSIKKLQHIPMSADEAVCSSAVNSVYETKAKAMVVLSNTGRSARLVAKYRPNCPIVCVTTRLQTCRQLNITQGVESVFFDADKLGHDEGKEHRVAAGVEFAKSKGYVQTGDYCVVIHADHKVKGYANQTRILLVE
#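 0.1 nM LmPK, 0.5 mM PEP, 0.1 mM ADP; 50 mM imidazole pH 7.2, 7 mM MgCl2, 50 mM KCl; 1 h RT. Kinase-Glo luminescence readout, normalized to no-enzyme (full inhibition) and uninhibited wells.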
# NS1 function inh: qHTS Assay for Inhibitors of Influenza NS1 Protein Function; Potency, µM (highest dose often 46.1 µM), for the others: top-dose activity, positive = more growth; actives 0.4% (n = 270,000); calls by dose curve; note: potency is the fitted concentration of half-maximal effect; actives are rising curves; nearly all actives have a fitted effect of over 50% in size
#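 Growth recovery, yeast-based: influenza A NS1 expressed in S. cerevisiae causes slow growth, and suppressors are detected by OD600. The parent strain without NS1 is used as positive control.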
# SARS PLpro yeast-2: qHTS of Yeast-based Assay for SARS-CoV PLP: Hit Validation | shares compounds with SARS PLpro yeast-1 | yeast expressing SARS-CoV PLpro, growth phenotype rescue | calls only | actives 19% (n = 1,000); call rule not given here
# An asterisk follows results filed as active; i = inactive; ? = inconclusive; nt = no result shown; + = active, no number; [ ] = remark or other dose. Unless noted, calls come from the whole dose curve; as a rule, active = well fitted curve in the direction sought with a large enough effect; inconclusive = small, poorly fitted or top-dose-only effect, or another doubt; inactive = no such curve, though single readings can be large; an effect the other way counts as inactive or inconclusive.
SMILES,RE007 growth inh,Tb PYK inh,SARS PLpro yeast-1,Sm TGR block,LmPK inhibitor,NS1 function inh,SARS PLpro yeast-2
O=C(O)C[C@H](S)C(=O)O,nt,nt,nt,nt,nt,-4%,nt
COCCNC(=S)N1CCN(S(=O)(=O)c2ccc(Cl)s2)CC1,4%,-3%,nt,-5%,-9%,-2%,i
CCOc1ccccc1NC(=O)c1nnn(CC(=O)Nc2ccccc2CC)c1N,nt,-1%,nt,-8%,nt,nt,nt
O=C(Cn1cnc2c(nnn2Cc2ccccc2F)c1=O)NCC1CCCO1 (configuration not stated),-2%,6%,?,-1%,5%,?,i
Cc1c(N/N=C(\C#N)C(=O)c2ccccc2)c(=O)n(-c2ccccc2)n1C,-8%,-3%,?,-18%,4%,8%,i
N#C/C(=C\C=C\c1ccccc1[N+](=O)[O-])C(=O)NC1CCCCC1,-3%,-3%,?,-1%,9%,nt,i
Cc1sc(NC(=O)c2ccccc2)c(C(=O)NC(C)C)c1C,-3%,0%,?,2%,-3%,-2%,i
Cc1ccc(CN2CCN(/N=C/c3ccc(C(=O)O)cc3)CC2)cc1,22%,3%,-2%,1%,-2%,19%,nt
Cc1ccc(C)c(-c2ccc(=O)n(C(C)C(=O)Nc3ccccc3C(F)(F)F)n2)c1 (configuration not stated),nt,-4%,nt,-1%,nt,nt,nt
Cc1ccc(CNC(=O)C(=O)NCC(c2ccco2)S(=O)(=O)c2ccc(C)cc2)cc1 (configuration not stated),nt,3%,nt,-23%,nt,nt,nt
C[C@@H](CSC(=N)N)C(N)=O,nt,nt,nt,nt,nt,0%,nt
COc1ccccc1NC(c1ccc(Cl)cc1)c1nnc(-c2cccc(F)c2)o1 (configuration not stated),nt,-4%,nt,0%,nt,nt,nt
O=C(Nc1ccccc1)N1CCCC(c2nc(-c3cccs3)no2)C1 (configuration not stated),10%,-14%,16µM*,9%,-1%,-62%,i
CCN(CC)S(=O)(=O)c1ccc(N/N=C/c2ccc(O)cc2O)nc1,-8%,1%,5µM*,21%,3%,11%,i
Cc1ccc(S(=O)(=O)c2nc(-c3ccccc3)oc2N2CCN(c3ccccc3)CC2)cc1,nt,-4%,nt,8%,nt,nt,nt
COc1ccc(CCNC(=O)C(=O)NCC2OCCN2S(=O)(=O)c2ccccc2)cc1OC (configuration not stated),1%,3%,11µM*,-25%,-7%,5%,i
Cc1ccc(-n2c(-c3ccc(Br)cc3)n[nH]c2=S)c(C)c1,11%,?,nt,nt,nt,nt,nt
Cc1cc(/C=N/n2c(COc3ccccc3C)nc3ccccc3c2=O)c(O)c([N+](=O)[O-])c1,-1%,-2%,3.5µM*,3%,-8%,?,+
O=C1c2ccccc2C(=O)N1C[C@]1(C(=O)O)NCCS1(=O)=O,nt,nt,nt,nt,nt,2%,nt
CCOC(=O)CSc1nc2c(sc(=S)n2Cc2ccco2)c(=O)n1-c1ccccc1,15%,-10%,?,0%,-1%,?,i
CC(=NCc1cccnc1)c1c(O)n(-c2ccccc2C)c(=O)[nH]c1=O,-11%,0%,3.5µM*,-2%,1%,8%,i
CCOC(=O)c1c(Nc2ccc(OC)cc2)nnc(-c2ccccc2)c1-c1ccccc1,nt,-7%,nt,4%,nt,nt,nt
Cc1onc(-c2c(Cl)cccc2Cl)c1NC(=O)NNc1ccccc1,15%,-3%,0%,-12%,4%,-1%,nt
COc1ccc(S(=O)(=O)N(CCc2ccccc2)CC(=O)O)cc1Cl,17%,-6%,?,0%,4%,-6%,i
Cc1ccc(C2CC2C(=O)NNC(=S)Nc2cccc(C)c2)cc1 (configuration not stated),13%,-5%,10µM*,-18%,-2%,-25%,i
SMILES,RE007 growth inh,Tb PYK inh,SARS PLpro yeast-1,Sm TGR block,LmPK inhibitor,NS1 function inh,SARS PLpro yeast-2
CC(C)CN(C(=O)C1=NN(c2ccccc2)C(=O)CC1)c1c(N)n(Cc2ccccc2)c(=O)[nH]c1=O,-11%,-2%,11%,-24%,nt,nt,nt
O=C(O)C(Cc1ccccc1)Cc1ccccc1,nt,nt,nt,nt,nt,-6%,nt
Cn1c(/C(C#N)=C/c2ccccc2Br)nc2ccccc21,nt,-7%,nt,-16%,nt,nt,nt
Nc1ccc2oc(-c3ccccc3Cl)nc2c1,?,-17%,14µM*,-10%,?,?,i
COc1ccc(N2CCN(C3CCCN(C(=O)C4=C(C)OCCO4)C3)CC2)cc1 (configuration not stated),-6%,6%,?,-12%,-10%,5%,i
NC(=S)Nc1cccc2cccnc12,0%,2%,?,2%,4%,3%,i
COc1cccc(-n2nnc3c(=O)n(CC(=O)OCc4ccccc4)cnc32)c1,-9%,-7%,?,4%,-1%,13%,i
COc1cccc(NC(=O)Cn2cnc3c(oc4nc5c(cc43)CCCC5)c2=O)c1,-10%,-3%,?,-9%,-11%,-12%,?
Cc1oc(-c2ccc(Cl)cc2)cc1C(=O)O,-4%,-5%,-10%,0%,-6%,-135%,nt
CC(C)CC(=O)NN(C)c1nc(-c2ccccc2)nnc1C(F)(F)F,4%,0%,?,-12%,-5%,-9%,i
CCOC(=O)c1cc(S(=O)(=O)Nc2ccccc2OCC)[nH]n1,nt,-11%,nt,-4%,nt,nt,nt
Cc1cc(C)cc(-n2c(C)cc(C(=S)N3CCOCC3)c2C)c1,1%,-12%,14µM*,3%,2%,5%,+
Cc1ccccc1OCCOC(=O)c1cc(S(=O)(=O)N2CCCCC2)ccc1N1CCOCC1,-27%,9%,10µM*,-14%,nt,nt,?
CCN(CC)c1ccc(/C=N/Nc2nc(C)cc(=O)[nH]2)c(O)c1,-8%,2%,4.5µM*,4%,-3%,14%,i
CC(C)N1C/C(=C/c2ccsc2)C(=O)/C(=C/c2ccsc2)C1,-16%,-10%,22µM*,-34%,4%,-10%,i
COc1cccc(CNC(=O)c2ccc(CS(=O)(=O)Cc3ccccc3C)o2)c1,4%,8%,?,?,0%,-22%,i
